Bioassay records deposited in PubChem BioAssay by The Scripps Research Institute Molecular Screening Center.
MITF primary = MITF inhibitors, primary screen, biochemical, AlphaScreen, human. inhibition, % at 2.6 µM. 650,000 compounds, 0.91% hits. AlphaScreen MITF homodimerization, bead proximity signal; in the data active means inhibition above about 50%
Target sequence (O75030 whole entry, looked up): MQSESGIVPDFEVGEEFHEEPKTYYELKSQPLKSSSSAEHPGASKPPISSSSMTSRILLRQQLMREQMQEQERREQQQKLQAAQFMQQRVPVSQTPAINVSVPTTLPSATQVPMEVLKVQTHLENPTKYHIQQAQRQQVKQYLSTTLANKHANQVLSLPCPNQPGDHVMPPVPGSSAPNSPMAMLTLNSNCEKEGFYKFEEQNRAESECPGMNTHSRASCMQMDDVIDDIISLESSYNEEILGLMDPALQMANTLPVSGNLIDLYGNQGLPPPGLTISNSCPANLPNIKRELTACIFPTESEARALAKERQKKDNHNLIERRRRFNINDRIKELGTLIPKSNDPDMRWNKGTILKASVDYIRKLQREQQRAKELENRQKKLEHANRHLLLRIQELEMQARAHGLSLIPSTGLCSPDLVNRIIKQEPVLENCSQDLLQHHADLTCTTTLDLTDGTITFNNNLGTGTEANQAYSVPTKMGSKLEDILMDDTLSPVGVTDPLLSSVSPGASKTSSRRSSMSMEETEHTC
TEAD-YAP inh = TEAD-YAP interaction inhibition, primary screen, TEAD-YAP interaction inhibitor project, luminescence, HEK-TIYL cells. TEAD-Gal4/YAP UAS-luciferase luminescence. inhibition, % at 9.12 µM. 640,000 compounds, 1.4% hits. AID 1259422, 2018; in the data active means inhibition above about 32%
FBW7 activator = FBW7 E3 ligase activators, primary screen, biochemical, AlphaScreen, human. F-box/WD repeat-containing protein 7 (Homo sapiens), Q969H0. AlphaScreen FBW7–phospho-cyclin E peptide binding, activator screen. normalized activity (activation), % at 26.1 µM. 650,000 compounds, 0.13% hits. AID 1259310, 2017; in the data active means normalized activity above about 1.9%;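 further: purified mutant Fbw7 with reduced substrate affinity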
GPR151 activ = activators of human GPR151, primary screen, cell-based, PathHunter beta-arrestin, luminescence | G-protein coupled receptor 151 (Homo sapiens), Q8TDV0 | PathHunter beta-arrestin GPR151 cells | activation, % at 11.2 µM | 650,000 compounds, 1% hits | AID 1508602, 2020; in the data active means activation above about 4.9%
Large screens that a line does not name were inactive. A selection: hits, their analogues and other compounds. The true share with any hit is near 3.5%.

O=C(c1ccc(Br)cc1)c1cc([N+](=O)[O-])ccc1N1CCOCC1	TEAD-YAP inh 54.4
Cc1ccc(OCC(=O)Nc2ccccn2)cc1	TEAD-YAP inh 82.8
COCCCN1C(=O)c2[nH]nc(-c3ccccc3O)c2C1c1cccc(O)c1 (stereo not drawn)	none
COc1cc(C(=O)Nc2ccccc2F)ccc1OCc1cccc(F)c1	none
CC(=O)Nc1ccc(Nc2nc(-c3ccccc3)nc3c2ncn3-c2ccsc2)cc1	TEAD-YAP inh 37
Cc1sc2nc3c4ccccc4c(N4CCC(C)CC4)nn3c(=O)c2c1C	none
CC(C)n1cnc2c(NCc3ccccc3)nc(N3CCN(Cc4ccc5c(c4)OCO5)CC3)nc21	none
Cc1c(C(=O)Nc2nc3ccccc3s2)sc2nc(C)n(C)c(=O)c12	TEAD-YAP inh 45
CC(C)OC(=O)Oc1ccc2oc(=O)sc2c1	none
COc1ccc(Cl)cc1NS(=O)(=O)c1cc(C)ccc1OC	none
CC(C)C(=O)Nc1cccc(C(=O)NCc2ccccc2Cl)c1	none
Cc1cccc(-n2ncc3c(Nc4c(C)cc(C)cc4C)ncnc32)c1	TEAD-YAP inh 57.2
Cc1nc(-c2ccc(NC(=O)c3ccccc3)cc2)cs1	TEAD-YAP inh 51
N#Cc1ccsc1NC(=O)/C=C/c1ccccc1Cl	TEAD-YAP inh 64
N#Cc1cc2cc3c(cc2nc1SCC(=O)Nc1ccccc1F)OCCO3	TEAD-YAP inh 54
Cn1c(Nc2nc(NCc3nc4ccccc4[nH]3)c3ncn(C4CCCCC4)c3n2)nc2ccccc21	TEAD-YAP inh 34
Cc1ccc(C(=O)Nc2cc3ccccc3oc2=O)cc1C	TEAD-YAP inh 62
CC(=O)c1ccc(NC2=C(Cl)C(=O)c3ccccc3C2=O)cc1	TEAD-YAP inh 48.9
COc1cccc(/C=N/NC(=O)c2ccc(C(C)(C)C)cc2)c1O	TEAD-YAP inh 39.2
CC(C)[C@@H](CO)Nc1ccc2ncc(-c3ccsc3)n2n1	TEAD-YAP inh 32
O=C1CCCC2=C1C(c1cc([N+](=O)[O-])ccc1O)C1C(=O)c3ccccc3C1=N2 (stereo not drawn)	none
COc1ccc(C(=O)c2ccc(Br)c([N+](=O)[O-])c2)cc1C	TEAD-YAP inh 64.7
COCC(=O)NCC1CCC2(CCN(Cc3ccc(N(C)c4ccccc4)cc3)CC2)O1 (stereo not drawn)	none
Cc1nc2ccc(C(=O)N3c4ccccc4CC3C)cc2s1 (stereo not drawn)	TEAD-YAP inh 42.1
CCOC(=O)c1cc(NC(=O)Cn2cc(C=O)c3ccccc32)ccc1Cl	TEAD-YAP inh 35
O=C1c2ccccc2-c2onc3c(N4CCN(c5ncccn5)CC4)cc(Nc4ccc5c(c4)OCCO5)c1c23	none
Cc1ccc(C)c(NC(=O)C23CCC(C)(C(=O)C2=O)C3(C)C)c1 (stereo not drawn)	none
Cc1cccc(NC(=O)CSc2nc3cc4c(cc3cc2C#N)OCCO4)c1	TEAD-YAP inh 57
c1ccc(Nc2nc(NCCN3CCOCC3)c3ncn(C4CCCCC4)c3n2)cc1	none
Cc1cccc(OCc2nc3ccc(-c4ccnc(N)n4)cc3[nH]2)c1	TEAD-YAP inh 57
O=C(Nc1ccc2[nH]ncc2c1)c1ccc(OC2CCOCC2)nc1	TEAD-YAP inh 47.6
O=C1CCCN1CCCNc1nc(-c2ccccc2)nc2c1ncn2-c1ccccc1	TEAD-YAP inh 33
CCOC(=O)CSc1nnnn1-c1ccc2c(c1)OCO2	none
COCC(=O)N1CCCC(CNS(=O)(=O)c2ccc(OC)cc2)C1 (stereo not drawn)	none
CCC1=NN2C(=N)/C(=C/c3cc(Br)c(OCCOc4ccc(Br)cc4)c(OC)c3)C(=O)N=C2S1	none
CCOC(=O)COc1ccc(C2C(C#N)=C(N)Oc3n[nH]c(C)c32)cc1 (stereo not drawn)	none
Oc1c(C(Nc2ccccn2)c2ccccn2)ccc2cccnc12 (stereo not drawn)	none
Cn1c(=O)c2c(ncn2Cc2ccc(C(C)(C)C)cc2)n(C)c1=O	TEAD-YAP inh 57
c1ccc(-n2cnc3c(NC4CC4)nc(-c4ccc(N5CCOCC5)nc4)nc32)cc1	TEAD-YAP inh 45
C=CCNc1nc2c(c(=O)n(C)c(=O)n2C)n1CCC(C)C	TEAD-YAP inh 32.9
CC(C)CCN1C(=O)Cc2c1nc(N)c1c(N)nc(N3CC(C)OC(C)C3)c(C#N)c21 (stereo not drawn)	none
Nc1ccc2nc(-c3cccc(O)c3)[nH]c2c1	TEAD-YAP inh 41.6
Cc1c(/C=C/c2nc3ccccc3s2)cc(C#N)n1C	TEAD-YAP inh 73
CCc1ccc(C(=O)N/N=C/c2cc(Br)c(O)c(Br)c2O)nc1	MITF primary 67, TEAD-YAP inh 72
CCOC(=O)c1cnc2c(C)c(Cl)ccc2c1Nc1ccccc1CC	none
CC1CCN(C2=NC(=O)/C(=C\c3ccc4c(c3)OCO4)S2)CC1	none
Cc1cc(NC(=O)c2ccc3c(c2)OCCO3)on1	TEAD-YAP inh 38
COc1ccc(C)cc1NC(=O)C(=O)N/N=C(\C)CC(=O)Nc1ccccc1NC(C)=O	none
Cc1nc(C)n(-c2ccc(Nc3nccc(-c4cncc5ccccc45)n3)cc2)n1	TEAD-YAP inh 81
OC1CCC(Nc2nc(Nc3ccc(N4CCOCC4)cc3)c3ncn(-c4ccccc4)c3n2)CC1 (stereo not drawn)	TEAD-YAP inh 37.8
COc1ccccc1NC(=O)c1cnc(Nc2ccccc2OC)c2ccccc12	TEAD-YAP inh 45
O=C(COc1ccc(Cl)cc1Cl)NC(c1ccccc1)c1c(O)ccc2ccccc12 (stereo not drawn)	none
CCOC(=O)c1ccc(NC(=O)CC2C(=O)N(c3ccc(C(=O)OCC)cc3)C(=S)N2CCCN2CCN(CC)CC2)cc1 (stereo not drawn)	none
O=[N+]([O-])c1ccccc1OCCCCN1CCCC1	none
Clc1ccc(OCCCN2CCNCC2)c(Br)c1	none
CCOC(=O)N1CCN(c2c(NC3CCCCCCC3)c(=O)c2=O)CC1	none
NC(C(=O)N1CCC(Nc2ccc3[nH]ncc3c2)CC1)c1ccc(-c2ccccc2)cc1 (stereo not drawn)	TEAD-YAP inh 37.8
CC1=C(C(=O)OCc2ccccc2)C(c2coc3ccc(Cl)cc3c2=O)C2=C(CCCC2=O)N1 (stereo not drawn)	none
CC(=O)Nc1ccnn1C1CCN(Cc2cnc(-c3ccccc3)s2)CC1	TEAD-YAP inh 67.1
CCOC(=O)C1CCCn2c1nc1cc(-c3ccc(OC)cc3)sc1c2=O (stereo not drawn)	TEAD-YAP inh 51.6
Cc1cccc(NC(=O)COc2ccc(S(=O)(=O)NC3CCCCC3)cc2)c1	none
COc1ccccc1NC(=O)Cn1c(C)nc2ccccc21	TEAD-YAP inh 34.6
CC(C)OCc1cc(CN2CCOCC2)c(O)c2ncccc12	MITF primary 93.9
OCC1CCCN1c1cc(NCc2ccccc2)ncn1 (stereo not drawn)	none
COc1ccc(-n2ncc3c(Nc4cccc(C)c4C)ncnc32)cc1	none
Oc1ccc(Cl)c(C(Nc2ccccn2)c2ccc3cccnc3c2O)c1 (stereo not drawn)	TEAD-YAP inh 81
